Reference: PubChem BioAssay AID493231 (Broad Institute, 2011)
Entries with a potency or affinity are not part of this list. Activity calls are given as the source filed them. No rule for the calls is given here.

What follows are compounds tested against Acyl-homoserine lactone acylase PvdQ (Pseudomonas aeruginosa (strain ATCC 15692 / DSM 22644 / CIP 104116 / JCM 14847 / LMG 12228 / 1C / PRS 101 / PAO1)) (UniProt Q9I194) (assay: P. aeruginosa PvdQ acylase inhibitors, dose response, biochemical, fluorescence, plate reader and imaging, cherry-picks (AID 493231;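 also: 0% = neutral control wells and -100% = reference inhibitor wells; more negative values mean stronger inhibition of the acylase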)). Conditions: purified PvdQ acylase, fluorogenic substrate; series mostly up to 10 µM; activity change, negative = inhibition: at the top concentration.
Acyl-homoserine lactone acylase PvdQ (Pseudomonas aeruginosa (strain ATCC 15692 / DSM 22644 / CIP 104116 / JCM 14847 / LMG 12228 / 1C / PRS 101 / PAO1)), sequence (Q9I194 whole entry, looked up): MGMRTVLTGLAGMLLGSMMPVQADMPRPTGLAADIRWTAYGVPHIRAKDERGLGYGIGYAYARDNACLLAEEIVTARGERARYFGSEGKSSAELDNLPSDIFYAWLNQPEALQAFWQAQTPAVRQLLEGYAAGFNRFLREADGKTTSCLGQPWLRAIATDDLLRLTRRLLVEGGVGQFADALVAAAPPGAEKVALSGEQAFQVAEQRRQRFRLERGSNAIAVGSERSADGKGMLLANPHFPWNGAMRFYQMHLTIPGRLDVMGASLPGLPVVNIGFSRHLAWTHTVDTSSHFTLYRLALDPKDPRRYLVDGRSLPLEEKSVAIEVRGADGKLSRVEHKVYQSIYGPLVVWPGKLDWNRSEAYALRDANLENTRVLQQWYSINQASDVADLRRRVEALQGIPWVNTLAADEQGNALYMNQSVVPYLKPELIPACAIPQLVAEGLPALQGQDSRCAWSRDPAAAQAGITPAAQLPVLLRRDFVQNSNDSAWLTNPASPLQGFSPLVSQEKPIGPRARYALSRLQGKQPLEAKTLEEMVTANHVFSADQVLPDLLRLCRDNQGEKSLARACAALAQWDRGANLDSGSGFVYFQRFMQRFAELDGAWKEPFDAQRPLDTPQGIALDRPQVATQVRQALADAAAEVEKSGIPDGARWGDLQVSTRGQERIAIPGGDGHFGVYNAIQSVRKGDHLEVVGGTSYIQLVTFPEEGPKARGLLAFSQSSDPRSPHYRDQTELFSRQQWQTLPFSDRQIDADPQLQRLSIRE

Row | SMILES | activity change, negative = inhibition
1 | CCOC(=O)c1ccc(N2CCN(c3ccccc3F)CC2)c(NC(=O)Nc2cccc(OC)c2)c1 | -5.01 unspecified (inactive)
2 | COc1ccccc1OCCC(=O)OCC(=O)c1c(N)n(C)c(=O)n(C)c1=O | 6.02 unspecified (inactive)
3 | CCN1CCCC1CN(Cc1cc2ccc(C)cc2[nH]c1=O)C(=S)Nc1cccc(OC)c1 (stereo unspecified) | 13.5 unspecified (inactive)
4 | CSCCC(NC(=O)c1ccc([N+](=O)[O-])cc1Cl)C(=O)OCC(=O)N(C)C (stereo unspecified) | -102 unspecified (inactive)
5 | COC(=O)c1sccc1N/N=C/c1ccc(OC)c(OC)c1OC | 10 unspecified (inactive)
6 | COc1ccccc1CNS(=O)(=O)CCNCCc1ccccc1 | -100 unspecified (inactive)
7 | O=[N+]([O-])c1nn(-c2ccc(Cl)cc2)n(O)c1=NCc1ccccc1 | 7.14 unspecified (inactive)
8 | Cc1ccc(SCC(=O)Nc2ccc(F)cc2[N+](=O)[O-])cc1C | 12.6 unspecified (inactive)
9 | COc1ccc(OCCSc2nc3ccccc3n2CCC(=O)O)cc1 | 8.07 unspecified (inactive)
10 | COC(=O)CNC(c1ccccc1)c1cc(C)ccc1NS(=O)(=O)c1ccc(C)cc1 (stereo unspecified) | -4.14 unspecified (inactive)
11 | NC(=O)c1oc2ccccc2c1NC(=O)Cc1ccccc1 | 9.46 unspecified (inactive)
12 | NC(=O)c1ncn([C@@H]2O[C@H](CNCc3ccc(-c4cc(C(F)(F)F)ccc4Cl)o3)[C@@H](O)[C@H]2O)n1 | 10.7 unspecified (inactive)
13 | CC(=O)c1ccc(NC(=S)N2CCCC(CO)C2)cc1 (stereo unspecified) | 10.3 unspecified (inactive)
14 | O=C1C=C(c2ccccc2)OC(c2ccccc2)O1 (stereo unspecified) | -14 unspecified (inactive)
15 | CCSc1ccc(-c2cccc([N+](=O)[O-])c2)nn1 | -7.89 unspecified (inactive)
16 | COc1ccccc1C1CCN(C(=O)C2CCCCC2)CC1 | -96.5 unspecified (inactive)
17 | Cc1ccc(Nc2nc(-c3sc(C)nc3C)cs2)cc1 | 17.1 unspecified (inactive)
18 | Cc1ccccc1-c1cc(C(=O)NCc2cccs2)nn1CC1CC(c2cccc([N+](=O)[O-])c2)=NO1 (stereo unspecified) | -2.87 unspecified (inactive)

Row | SMILES | activity change, negative = inhibition
19 | CC(C)CCN(CCC(C)C)C(CO)(CO)CO | 2.29 unspecified (inactive)
20 | Cc1cc(NCCCn2ccnc2)n2nc(-c3ccc(Cl)cc3)cc2n1 | 4.65 unspecified (inactive)
21 | COC(=O)c1ccc(-c2nc3ccccc3[nH]2)cc1 | -13.8 unspecified (inactive)
22 | COc1ccc(OC2CCN(S(=O)(=O)c3ccc(OC)c(OC)c3)CC2)cc1 | 4.97 unspecified (inactive)
23 | C/C(CCC1CC(C)OC1=O)=N/Nc1nc(-c2ccccc2)cs1 (stereo unspecified) | 9.21 unspecified (inactive)
24 | CC(C)(C)OC(=O)N(CCc1ccccc1)Cc1ccccc1OCc1cccc(NC(=O)C2CC2)c1 | 9.08 unspecified (inactive)
25 | NC(=O)COC(=O)c1ccc(-c2ccccc2)cc1 | -6.71 unspecified (inactive)
26 | Cc1ncc(CN2CCN(Cc3ccc(F)cc3)C(CCO)C2)s1 (stereo unspecified) | 10.5 unspecified (inactive)
27 | O=C(NCC1CCCCC1)c1cc(Br)ccc1Cl | 3.04 unspecified (inactive)
28 | CC(NC(=O)C1CCCN(C(=O)c2ccc(Cl)cc2)C1)c1cccc(C(F)(F)F)c1 (stereo unspecified) | -0.568 unspecified (inactive)
29 | Cc1cc(C)n2c(SCC(=O)Nc3ccc(F)cc3)nnc2n1 | 4.45 unspecified (inactive)
30 | CCn1c(Cc2ccccc2)nnc1SCC(=O)Nc1ccccc1 | 4.67 unspecified (inactive)
31 | O=C(/C=C/c1ccc(Cl)c([N+](=O)[O-])c1)c1ccc(O)cc1 | -2.73 unspecified (inactive)
32 | Cc1[nH]nc2c1C(c1ccco1)C(C#N)=C(N)O2 (stereo unspecified) | 10.3 unspecified (inactive)
33 | COc1cc2nc(CN3CCN(S(=O)(=O)c4c(F)cccc4F)CC3)[nH]c(=O)c2cc1OC | 3.22 unspecified (inactive)
34 | O=C(/C=C/c1ccc(Br)cc1)c1ccco1 | -12.8 unspecified (inactive)
35 | COc1ccc(OC)c(C(=O)c2oc3ccccc3c2NC(C)=O)c1 | -10.5 unspecified (inactive)
36 | COCCCNC(=O)c1cc(S(=O)(=O)NCCCN2CCCC2=O)ccc1Cl | -7.4 unspecified (inactive)
